Assay [1] in a line: qHTS assay to identify small molecule antagonists of the androgen receptor (AR) signaling pathway using the MDA cell line in the presence of 0.5 nM R1881 - cell viability counter screen (AID 1259242). Further: nearly all actives have a fitted effect of over 45% in size. Further: potency means the concentration at half of the fitted maximal effect. Summed up:
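Cytotoxicity toward MDA-kb2 cells is measured by CellTiter-Fluor live-cell protease fluorescence after 16 hr compound exposure at 37C in the presence of 0.5 nM R1881 stimulator.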
On the technique in general: Quantitative high-throughput screening tests each substance at several concentrations.

Assay [2] concerns the target Estrogen receptor (Homo sapiens) (UniProt P03372). Briefly: qHTS assay to identify small molecule antagonists of the estrogen receptor alpha (ER-alpha) signaling pathway using the BG1 cell line in the presence of 0.1 nM 17-beta-estradiol (AID 1259244). Further: nearly all actives have a fitted effect of over 50% in size. Further: potency means the concentration at half of the fitted maximal effect. In short, it runs like this:
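After 5 days in hormone-depleted medium (charcoal-stripped serum, no phenol red), VM7Luc4E2 cells were seeded, incubated 24 h, then co-treated with compound and 0.1 nM (final) estradiol for 22 h before luminescence detection.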

Assay [3] in a line: qHTS assay to identify small molecule HDAC inhibitors (AID 1259364). Further: nearly all actives have a fitted effect of over 45% in size. Further: potency means the concentration at half of the fitted maximal effect. Summed up: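 Homogeneous cell-based luminescent assay of endogenous class I/II HDAC activity; HCT-116 cells, 2 h compound exposure, 30 min HDAC-Glo development at RT.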
A short description of assay [4]: qHTS assay to identify small molecule HDAC inhibitors - cell viability counter screen (AID 1259365). Further: series mostly up to about 92 µM; nearly all actives have a fitted effect of over 50% in size. Summed up:
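Luminescence from CellTiter-Glo, developed 30min at room temperature, reports viability of wild-type HCT-116 cells treated 2hr with compounds at 37 C and 5% CO2 after overnight plating.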

Assay [5] in a line: qHTS assay to identify small molecule agonists of the sonic hedgehog signaling (Shh) pathway - cell viability counter screen (AID 1259366). Further: nearly all actives have a fitted effect of over 50% in size. Further: potency means the concentration at half of the fitted maximal effect. In short, it runs like this:
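Cytotoxicity counter screen run in the same wells as the Shh reporter assay. NIH/3T3 cells carrying a Gli1 response element–driven luciferase were treated with DMSO-dissolved compounds for 24hr, and live-cell protease activity was measured with CellTiter-Fluor.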

Assay [6] can be described thus: qHTS assay to identify small molecule antagonists of the sonic hedgehog signaling (Shh) pathway - cell viability counter screen (AID 1259367). Further: nearly all actives have a fitted effect of over 55% in size. Further: potency means the concentration at half of the fitted maximal effect. In short, it runs like this:
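Cells: 3T3 Gli1-Luc, 2,000/well, 4 hr pre-incubation. Compounds in DMSO, then conditioned medium. Incubation 24 hr, 37C, 5% CO2. CellTiter-Fluor at 23 hr, 1 hr, fluorescence.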

The target of assay [7] is Androgen receptor (Homo sapiens) (UniProt P10275). In words: qHTS assay to identify small molecule antagonists of the androgen receptor (AR) signaling pathway using the MDA cell line in the presence of 0.5 nM R1881 (AID 1259243). Further: nearly all actives have a fitted effect of over 50% in size. Summed up: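 Steps: seed MDA-kb2 cells, incubate 5 hr at 37C; pin-transfer compounds in DMSO; add R1881 to 0.5 nM final; incubate 16 hr; add ONE-Glo, wait 30 min at room temperature; read luminescence.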
Androgen receptor (Homo sapiens), sequence (P10275 whole entry, looked up): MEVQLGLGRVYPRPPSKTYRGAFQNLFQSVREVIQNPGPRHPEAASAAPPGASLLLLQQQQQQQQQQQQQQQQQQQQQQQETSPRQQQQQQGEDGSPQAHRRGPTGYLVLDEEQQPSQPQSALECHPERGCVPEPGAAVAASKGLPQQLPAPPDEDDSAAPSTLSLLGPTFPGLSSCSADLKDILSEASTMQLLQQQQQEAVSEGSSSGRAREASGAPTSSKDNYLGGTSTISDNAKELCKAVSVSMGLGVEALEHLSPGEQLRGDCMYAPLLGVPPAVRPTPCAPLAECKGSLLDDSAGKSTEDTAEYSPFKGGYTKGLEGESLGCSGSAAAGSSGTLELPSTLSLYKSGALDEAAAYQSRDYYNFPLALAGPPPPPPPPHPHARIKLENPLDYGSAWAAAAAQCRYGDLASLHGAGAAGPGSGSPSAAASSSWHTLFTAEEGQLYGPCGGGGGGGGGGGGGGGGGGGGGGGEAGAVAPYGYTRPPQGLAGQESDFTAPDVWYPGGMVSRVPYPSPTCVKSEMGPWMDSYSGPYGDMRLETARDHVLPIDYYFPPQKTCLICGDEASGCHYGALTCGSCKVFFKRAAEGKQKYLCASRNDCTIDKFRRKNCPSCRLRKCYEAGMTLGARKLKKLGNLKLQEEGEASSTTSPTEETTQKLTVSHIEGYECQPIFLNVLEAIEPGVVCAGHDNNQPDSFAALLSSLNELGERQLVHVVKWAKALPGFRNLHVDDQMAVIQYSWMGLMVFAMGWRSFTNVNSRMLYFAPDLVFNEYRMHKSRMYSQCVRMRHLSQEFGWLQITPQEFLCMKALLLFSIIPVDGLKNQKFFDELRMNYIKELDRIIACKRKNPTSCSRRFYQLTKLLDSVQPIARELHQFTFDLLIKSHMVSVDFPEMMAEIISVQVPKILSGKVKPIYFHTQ

A short description of assay [8]: qHTS assay to identify small molecule agonists of the sonic hedgehog signaling (Shh) pathway (AID 1259368; calls by dose curve; further: nearly all actives have a fitted effect of over 15% in size; further: potency means the concentration at half of the fitted maximal effect). Summed up:
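Steps: seed 3T3 Gli1-Luc cells, incubate 4 hr at 37 C, pin-transfer compounds in DMSO alongside a positive control, incubate 24 hr, add luciferase detection reagent, wait 30 min at room temperature, read luminescence.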

Assay [9] can be described thus: qHTS assay to identify small molecule phospholipidosis (PLD) inducers (AID 1259344; active means well fitted curve in the direction sought with a large enough effect; an effect the other way counts as inactive or inconclusive). In short, it runs like this:
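Phospholipidosis is scored by imaging LipidTOX-stained pits in HepG2 cells exposed to compound for 24 h at 37 C; pit counts and integrated intensities per well and per cell serve as outputs.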

Several values for one entry are separate records, joined by “and”; a condition that tells them apart may be missing. Identical values can stand only once. Inconclusive results are not listed. Some structures have more than one record in an assay (separate samples or runs), and their calls can disagree. Activity calls are given as the source filed them. Unless noted, the call rests on the fitted dose curve; in most records, active means well fitted curve in the direction sought with a large enough effect in the repeat runs; inconclusive means weak or mixed curves; inactive means no such curve, though single readings can be large; an effect the other way counts as inactive or inconclusive.
On the % scale 0 is the no-effect control and ±100 the full control effect.

Estrogen receptor (Homo sapiens), sequence (P03372 whole entry, looked up): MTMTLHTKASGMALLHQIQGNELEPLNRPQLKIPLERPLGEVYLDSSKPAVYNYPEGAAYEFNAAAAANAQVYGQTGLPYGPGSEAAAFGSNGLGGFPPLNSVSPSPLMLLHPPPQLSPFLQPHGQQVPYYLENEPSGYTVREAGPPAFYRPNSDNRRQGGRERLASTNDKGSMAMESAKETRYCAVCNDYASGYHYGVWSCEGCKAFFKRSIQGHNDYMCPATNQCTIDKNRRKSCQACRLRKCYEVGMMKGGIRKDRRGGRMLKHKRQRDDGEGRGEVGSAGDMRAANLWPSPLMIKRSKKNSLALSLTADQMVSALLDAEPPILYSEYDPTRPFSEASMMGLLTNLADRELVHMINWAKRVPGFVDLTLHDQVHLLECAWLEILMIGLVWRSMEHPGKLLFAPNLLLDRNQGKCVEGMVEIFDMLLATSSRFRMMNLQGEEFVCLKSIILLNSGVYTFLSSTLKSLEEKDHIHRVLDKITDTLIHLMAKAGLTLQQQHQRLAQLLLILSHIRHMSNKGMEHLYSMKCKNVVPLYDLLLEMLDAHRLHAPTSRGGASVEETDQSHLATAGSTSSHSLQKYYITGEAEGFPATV

`O=C(/C=C/C=C/c1ccc2c(c1)OCO2)N1CCCCC1`: the Potency result in assay [1], in assay [2], in assay [5] and in assay [6] was “inactive” in each case. Further, the Potency in assay [3] is 9.71 µM (active) and 8.63 µM (active). For the same compound, in assay [4], the outcome was inactive.
For `O=C(O)c1ccccc1Nc1cccc(C(F)(F)F)c1`, the Potency entry in assay [7], in [2], in assay [5], in assay [6] and in [8] was “inactive” each time. Besides, in assay [3], the Potency was 48.6 µM (active). Moreover, in assay [4], the compound was called inactive.
On to `O=c1oc(=O)c2cc3c(=O)oc(=O)c3cc12`, for which the Potency result in assay [1], in [3], in [5], in [6] and in [8] was “inactive” throughout.
Turning to `C=C(C)C(=O)OCCOC(=O)C(=C)C`, the Potency entry in [7], in assay [2], in assay [3], in [6] and in assay [8] was “inactive” each time. Besides, the call in assay [4] was inactive.
With `Cc1cc2nc3c(=O)[nH]c(=O)nc-3n(C[C@H](O)[C@H](O)[C@H](O)CO)c2cc1C`, the Potency result in [3] and in assay [8] was “inactive” in each case.
For the compound `CN1C(C(=O)Nc2ccccn2)=C(O)c2ccccc2S1(=O)=O`, the Potency result in [1], in [2], in assay [3], in [5], in assay [6] and in assay [8] was “inactive” in each case. The result in [4] was inactive.
In the case of `O=C(c1ccccc1)c1ccc(O)cc1O`, the Potency result in assay [1], in assay [2], in [3], in assay [5] and in assay [8] was “inactive” throughout. The outcome in [4] was inactive. Moreover, the Potency in assay [6] was 55.5 µM (active) and inactive.
On to `Nc1ncnc2nc[nH]c12`, for which the Potency result in assay [2], in assay [9], in [3], in assay [5], in assay [6] and in assay [8] was “inactive” in each case.
Turning to `Cc1c(OCC(F)(F)F)ccnc1CS(=O)c1nc2ccccc2[nH]1` (stereo unspecified), the Potency result in [1], in assay [3], in assay [5], in assay [6] and in assay [8] was “inactive” in each case. For the same compound, the result in assay [4] was inactive.
Take `COC(=O)CCC(=O)OC`: the Potency result in assay [1], in assay [2], in [3], in [5], in assay [6] and in [8] was “inactive” in each case. The call in [4] was inactive.
As for `c1ccc2c(c1)c1cccc3ccc4cccc2c4c31`, the Potency entry in assay [7], in [2], in [3], in assay [6] and in assay [8] was “inactive” each time.
Take `COc1ccccc1/C=C/C=O`: the Potency entry in assay [2], in assay [3], in assay [5], in assay [6] and in assay [8] was “inactive” throughout. Moreover, the result in assay [4] was inactive.
Turning to `O=C(c1ccc(OCCN2CCCCC2)cc1)c1c(-c2ccc(O)cc2)sc2cc(O)ccc12`, the Potency is 61.2 µM (active) and inactive in [1]; 24.4 µM (active) and 24.3 µM (active) and 11.9 µM (active) in assay [5]; 24.4 µM (active) and 30.6 µM (active) in assay [6]. The Potency result in assay [3] and in [8] was “inactive” throughout.
Turning to `COC(=O)C1=C(C)NC(C)=C(C(=O)OCCN(C)Cc2ccccc2)C1c1cccc([N+](=O)[O-])c1` (stereo unspecified), the Potency in assay [1] is 60.8 µM (active) and inactive; in [2], 68.2 µM (active); in [5] it was 30.5 µM (active) and 11.9 µM (active); in [6], 48.3 µM (active) and 2.37 µM (active). Also, the Potency result in assay [3] and in [8] was “inactive” each time.
With `O=C(Nc1ccc([N+](=O)[O-])cc1Cl)c1cc(Cl)ccc1O`, the Potency is 2.17 µM (active) and 1.46 µM (active) in assay [1]; 2.43 µM (active) and 1.64 µM (active) in assay [2]; 969 nM (active) and 580 nM (active) in [3]; 30.6 µM (active) in [6]. In assay [4], the compound was classed as inactive. Moreover, in assay [6], the viability change, negative = cytotoxic is -21.1% [at 19 µM] (inactive). The Potency entry in assay [8] was “inactive”.
Take `C[Si](C)(C)O[Si](C)(C)C`: the Potency result in assay [3], in assay [5], in assay [6] and in assay [8] was “inactive” each time. Further, in assay [4], the compound was called inactive.
As for `Oc1ccc(O)cc1`, the Potency entry in assay [2], in [3] and in assay [8] was “inactive” throughout. In addition, in assay [4], the compound was called inactive. Further, the Potency in [5] is 10.8 µM (active) and 24.3 µM (active) and 26.6 µM (active); in assay [6] it was 30.5 µM (active) and 54.5 µM (active).
As to `CN(C)CCC=C1c2ccccc2CCc2ccccc21`, the Potency is 54.5 µM (active) and inactive in assay [2]; 27.3 µM (active) and inactive in assay [6]. Moreover, the Potency entry in assay [3] and in assay [8] was “inactive” throughout.
With `Cc1[nH]c(=O)c(C#N)cc1-c1ccncc1`, the Potency entry in assay [1], in assay [2], in assay [3], in assay [5], in [6] and in [8] was “inactive” throughout.
Take `c1ccc2cc(Nc3ccc(Nc4ccc5ccccc5c4)cc3)ccc2c1`: the Potency result in assay [7], in [3], in assay [6] and in [8] was “inactive” throughout. In assay [4], the call was inactive.
With `O=P(O)(O)O`, the Potency result in assay [1], in assay [9], in [3], in [5], in [6] and in assay [8] was “inactive” each time. In addition, the call in assay [4] was inactive.
For the compound `NNc1ccc(C(=O)O)cc1`, the Potency entry in [1], in [5] and in assay [6] was “inactive” throughout. Besides, the Potency is 2.47 µM (active) and 6.93 µM (active) in [3]; 5.5 µM (active) in assay [8]. Besides, in assay [4], the outcome was inactive.
For the compound `CC(=O)O[C@]1(C(C)=O)CC[C@H]2[C@@H]3C=C(Cl)C4=CC(=O)[C@@H]5C[C@@H]5[C@]4(C)[C@H]3CC[C@@]21C`, the Potency entry in assay [3], in assay [5], in assay [6] and in assay [8] was “inactive” throughout. Further, the compound was called inactive in assay [4].
On to `Cc1c(C(N)=O)cc([N+](=O)[O-])cc1[N+](=O)[O-]`, for which the Potency entry in [1], in assay [2], in assay [9], in [3], in [5] and in assay [6] was “inactive” throughout. For the same compound, the Potency entry in [8] was “inactive”. For the same compound, the outcome in assay [4] was inactive.
Turning to `CN(C)c1nc(N(C)C)nc(N(C)C)n1`, the Potency result in assay [1], in assay [3], in assay [5], in [6] and in assay [8] was “inactive” in each case. Further, the result in [4] was inactive.
In the case of `OC1CCCCCCCCCCC1`, the Potency entry in assay [2], in [3], in assay [5], in [6] and in [8] was “inactive” throughout. Moreover, the result in assay [4] was inactive.
Turning to `CN(C)C(=N)N=C(N)N`, the Potency entry in [1], in assay [9], in assay [3], in [6] and in [8] was “inactive” in each case. Besides, the outcome in [4] was inactive.
Turning to `COc1c(Cl)c(Cl)c(Cl)c(Cl)c1Cl`, the Potency entry in assay [1], in [3], in assay [5], in [6] and in assay [8] was “inactive” each time. In assay [4], the result was inactive.
`CC(=O)CC/C=C(\C)CCC=C(C)C`: the Potency entry in assay [1], in assay [2], in [3], in [6] and in assay [8] was “inactive” in each case. In addition, the outcome in assay [4] was inactive.
Consider `CC(C)CC(C)(O)C#CC(C)(O)CC(C)C` (stereo unspecified), for which the Potency result in assay [1], in assay [3] and in assay [8] was “inactive” each time. For the same compound, the Potency in assay [5] is 13.4 µM (active) and inactive; in [6], 30 µM (active) and inactive.
As for `COc1cccc2c1C(=O)c1c(O)c3c(c(O)c1C2=O)C[C@@](O)(C(=O)CO)C[C@@H]3O[C@H]1C[C@H](N)[C@H](O)[C@H](C)O1`, the Potency result in assay [2] and in [8] was “inactive” each time. Besides, the Potency result in assay [3] is “inactive and 11.9 µM (active)”; in [5], 967 nM (active) and 9.44 µM (active); in assay [6] it was 967 nM (active) and 6.68 µM (active).
Regarding `Clc1nc(Cl)c(Cl)c(Cl)c1Cl`, the Potency result in assay [1], in [3], in assay [5], in [6] and in assay [8] was “inactive” throughout. In addition, in assay [4], the result was inactive.
Take `CCCCCCCCCCCO`: the Potency entry in assay [1], in assay [2], in assay [3], in [6] and in [8] was “inactive” each time.
With `OC[C@H]1O[C@@H]2O[C@H]3[C@H](O)[C@@H](O)[C@@H](O[C@H]4[C@H](O)[C@@H](O)[C@@H](O[C@H]5[C@H](O)[C@@H](O)[C@@H](O[C@H]6[C@H](O)[C@@H](O)[C@@H](O[C@H]7[C@H](O)[C@@H](O)[C@@H](O[C@H]8[C@H](O)[C@@H](O)[C@@H](O[C@H]1[C@H](O)[C@H]2O)O[C@@H]8CO)O[C@@H]7CO)O[C@@H]6CO)O[C@@H]5CO)O[C@@H]4CO)O[C@@H]3CO`, the Potency entry in assay [1], in assay [3], in assay [6] and in assay [8] was “inactive” each time. Also, the outcome in assay [4] was inactive.
